Counter-ions that a name gives are not always drawn.
Legend:
Experiment in all cases: thermal shift delta Tm vs DMSO control; higher = stronger stabilization (binding)
Details in all cases: 12.5 µM; protein concentration 2 µM
LOC_OS04G57630-cb004 = test system: LOC_OS04G57630-cb004
Summary of the method: (§1)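 Compounds dissolved in DMSO were added to purified rice kinase domain constructs, which had been expressed in E. coli, for differential scanning fluorimetry. Each well held 19.5 μl of 2 μM kinase in 100 mM potassium phosphate pH 7.5, 150 mM NaCl, 10% glycerol and 5 × SYPRO Orange. Fluorescence was followed from 25°C to 95°C at a rate of 0.05°C/s. Shifts in Boltzmann-fitted melting temperature are triplicate means relative to DMSO-only protein.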

LOC_OS05G07850-cb002 = test system: LOC_OS05G07850-cb002
Summary of the method: as §1

LOC_OS05G16824-cb004 = test system: LOC_OS05G16824-cb004
Summary of the method: as §1

LOC_OS05G28520-cb001 = test system: LOC_OS05G28520-cb001
Summary of the method: as §1

LOC_OS05G30820-cb001 = test system: LOC_OS05G30820-cb001
Summary of the method: as §1

LOC_OS05G43570-cb004 = test system: LOC_OS05G43570-cb004
Summary of the method: as §1

LOC_OS06G16330-cb003 = test system: LOC_OS06G16330-cb003
LOC_OS06G16330-cb003, sequence (as listed by the source): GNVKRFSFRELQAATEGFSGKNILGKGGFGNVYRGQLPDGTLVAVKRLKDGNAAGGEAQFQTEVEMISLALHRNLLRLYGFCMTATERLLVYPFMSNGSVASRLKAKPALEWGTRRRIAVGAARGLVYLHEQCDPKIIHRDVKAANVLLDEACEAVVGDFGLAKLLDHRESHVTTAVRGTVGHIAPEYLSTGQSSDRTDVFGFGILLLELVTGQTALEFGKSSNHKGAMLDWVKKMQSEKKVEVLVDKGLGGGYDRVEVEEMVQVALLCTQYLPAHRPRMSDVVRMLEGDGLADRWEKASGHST
Summary of the method: as §1

LOC_OS06G22820-cb001 = test system: T1, LOC_OS06G22820-cb001
T1 sequence (whole entry): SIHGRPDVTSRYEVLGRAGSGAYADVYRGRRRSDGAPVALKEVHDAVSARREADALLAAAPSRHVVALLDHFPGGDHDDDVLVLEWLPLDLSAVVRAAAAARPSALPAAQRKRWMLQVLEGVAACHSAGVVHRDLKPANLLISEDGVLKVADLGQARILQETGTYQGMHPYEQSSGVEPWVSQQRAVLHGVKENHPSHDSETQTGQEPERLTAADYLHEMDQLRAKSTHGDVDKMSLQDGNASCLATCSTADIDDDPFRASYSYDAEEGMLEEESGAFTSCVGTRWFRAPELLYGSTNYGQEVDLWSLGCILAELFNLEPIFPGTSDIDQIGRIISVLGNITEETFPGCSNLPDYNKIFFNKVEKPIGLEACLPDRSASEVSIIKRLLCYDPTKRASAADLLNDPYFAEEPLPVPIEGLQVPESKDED
Summary of the method: as §1

LOC_OS07G06570-cb004 = test system: LOC_OS07G06570-cb004
Summary of the method: as §1

LOC_OS07G07230-cb001 = test system: LOC_OS07G07230-cb001
Summary of the method: as §1

Row | Compound | thermal shift delta Tm (LOC_OS04G57630-cb004) [°C] | thermal shift delta Tm (LOC_OS05G07850-cb002) [°C] | thermal shift delta Tm (LOC_OS05G16824-cb004) [°C] | thermal shift delta Tm (LOC_OS05G28520-cb001) [°C] | thermal shift delta Tm (LOC_OS05G30820-cb001) [°C] | thermal shift delta Tm (LOC_OS05G43570-cb004) [°C] | thermal shift delta Tm (LOC_OS06G16330-cb003) [°C] | thermal shift delta Tm (LOC_OS06G22820-cb001) [°C] | thermal shift delta Tm (LOC_OS07G06570-cb004) [°C] | thermal shift delta Tm (LOC_OS07G07230-cb001) [°C]
1 | COc1cc(Nc2ncc(F)c(Nc3ccc4c(n3)NC(=O)C(C)(C)O4)n2)cc(OC)c1OC | 1.55 | 13.2 | 12.2 | 0.56 | 1.19 | 0.37 | 12.2 | 0.02 | 0.43 | 0.41
2 | Cc1ccc(NC(=O)c2ccc(CN3CC[C@H](N(C)C)C3)c(C(F)(F)F)c2)cc1Nc1nccc(-c2cncnc2)n1 [Bafetinib (INNO-406)] | 0.08 | 0.37 | -2.81 | 1.08 | 0.77 | 0.5 | -0.31 | 0.4 | 1.66 | 0.62
3 | O=C(O)c1ccc(-c2c[nH]c3ncc(-c4ccccc4)cc23)cc1C1CCCC1 | 3.53 | 6.21 | 4.46 | 1.1 | 0.74 | -0.07 | 10.4 | 0.29 | -3.29 | 0.05
4 | COc1cc2ncnc(Nc3ccc(F)c(Cl)c3)c2cc1OCCCN1CCOCC1 [Gefitinib (ZD1839)] | -0.05 | 9.4 | -0.18 | 0.21 | 0.41 | 0.31 | 2.35 | 0.63 | 0.99 | 0.24
5 | COc1ccc(-c2ccc3c(N4CCOC[C@@H]4C)nc(N4CCOC[C@@H]4C)nc3n2)cc1CO | -0.09 | 0.42 | -7.62 | 0.13 | 0.67 | 0.21 | 0.03 | 0.43 | 0.38 | 0.11
6 | CC1(C)CNc2cc(NC(=O)c3cccnc3NCc3ccncc3)ccc21 [Motesanib Diphosphate (AMG-706)] | -0.11 | 0.52 | -3.02 | 0.68 | 0.49 | 0.21 | -0.19 | 0.37 | 0.75 | 0.81
7 | C[C@@H]1COCCN1c1cc(=O)n2c(n1)N(Cc1cncc(Cl)c1)[C@H](C(F)(F)F)CC2 | 0.52 | -0.08 | -0.52 | 1.37 | 0.35 | 0.36 | -0.04 | 0.75 | 1.02 | -0.12
8 | CN(C)Cc1cccc(N=C(c2ccccc2)c2c(O)[nH]c3cc(C(=O)N(C)C)ccc23)c1 | 0.46 | 5.73 | 3.8 | -0.08 | 0.49 | 0.76 | 0.77 | 0.98 | 0.59 | -0.37
9 | O=C(Nc1cnn2ccc(N3CCC[C@@H]3c3cc(F)ccc3F)nc12)N1CC[C@H](O)C1 [Larotrectinib (LOXO-101) sulfate] | -0.61 | 5.23 | 0.04 | 0.01 | 0.53 | 0.03 | 2.16 | 0.35 | 0.63 | 0.56
10 | CCc1cc(Nc2nccc(-c3c(-c4ccc(OC)c(C(=O)Nc5c(F)cccc5F)c4)nc4ccccn34)n2)c(OC)cc1N1CCC(N2CCN(S(C)(=O)=O)CC2)CC1 | -0.18 | 0.07 | -0.08 | 1.11 | 0.41 | 0.31 | -0.08 | 0.94 | 0.75 | 0.69
11 | CN1CCC(COc2cnc(-c3cccc(Cn4nc(-c5cccc(C#N)c5)ccc4=O)c3)nc2)CC1 | 0.46 | 0.61 | -1.27 | 0.69 | 0.42 | 0.46 | 0.55 | 0.49 | 1.28 | 0.18
12 | CNC(=O)c1ccc(-c2cnc3ncc(Cc4ccc5ncccc5c4)n3n2)cc1F | 0.55 | 0.67 | -1.29 | 0.04 | 0.18 | 0.63 | -2.08 | 0.46 | 1.26 | 0.89
13 | Cc1cnc(Nc2ccc(N3CCN(C)CC3)cc2)nc1Nc1cccc(S(=O)(=O)NC(C)(C)C)c1 | 2.45 | 10.4 | 7.7 | 1.9 | 0.89 | 0.98 | 5.92 | 0.43 | 0.63 | -0.42
14 | Cc1[nH]nc2ccc(-c3cncc(OC[C@@H](N)Cc4ccccc4)c3)cc12 | 0.79 | 6.97 | 1.39 | 0.6 | 0.56 | 1.24 | 0.93 | 0.49 | 0.93 | 0
15 | COc1cc2c(Oc3ccc(NC(=O)C4(C(=O)Nc5ccc(F)cc5)CC4)cc3F)ccnc2cc1OCCCN1CCOCC1 | 6.98 | 13.9 | 5.71 | 16 | 0.55 | 0.27 | 9.02 | 0.8 | 0.2 | 0.3
16 | Cc1cc(Nc2cc(N)ncn2)c(=O)n2c1C(=O)NC21CCCCC1 | 0.21 | 5.64 | 1.99 | -0.15 | 0.03 | 0.05 | 0.4 | 0.25 | 0.6 | 0.71
17 | Cc1csc(-c2nnc(Nc3ccc(Oc4ncccc4-c4ccnc(N)n4)cc3)c3ccccc23)c1 | 0.49 | 6.74 | 1.04 | 0.38 | 0.85 | 0.03 | 3.12 | 0.66 | 0.09 | 0.17
18 | COc1cc(N2CCN(C)CC2)ccc1Nc1ncc2c(n1)N(C)c1ccccc1C(=O)N2 | 0.23 | 3.08 | -1.75 | 0.12 | 0.51 | 0.36 | 1.14 | 0.34 | 0.21 | 0.21
19 | Clc1ccc(Nc2nnc(Cc3ccncc3)c3ccccc23)cc1 [Vatalanib (PTK787) 2HCl] | -0.2 | -0.28 | -1.81 | -0.19 | 0.45 | 0.05 | 0.09 | 0.55 | 0.43 | 0.41
20 | CCN(C)S(=O)(=O)Nc1ccc(F)c(C(=O)c2c[nH]c3ncc(-c4cnc(C5CC5)nc4)cc23)c1F | 1.47 | 6.9 | 1.58 | 1.1 | 0.45 | 0.13 | 1.23 | 0.65 | 0.34 | 1.77
21 | CN1CCN(c2ccc(OC(F)(F)F)c(Nc3ncc4c(n3)-c3c(c(C(N)=O)nn3CCO)CC4)c2)CC1 | 2.32 | 0.85 | -0.84 | 0.63 | 0.48 | 0.54 | 0.46 | 0.49 | 1.36 | 0.02
22 | O=C1NC(=O)C(c2ccccc2[N+](=O)[O-])=C1Nc1ccc(O)c(Cl)c1 | -0.28 | 4.16 | -13.3 | 1.12 | 0.7 | 0.82 | -0.2 | 0.75 | 2.88 | 0.07
23 | O=C(NCc1cccc(O)c1)Nc1nc(-c2ccncc2)cs1 | 1.08 | 3.27 | -3.55 | 0.81 | 0.5 | 1.02 | 0.47 | 0.43 | 1.09 | 0.35
24 | O=C1NC(=O)C(=Cc2ccc(-c3ccc(F)cc3)o2)S1 (stereo in doubt) | 0.48 | 1.37 | -3.64 | 0.89 | 0.73 | 1.06 | 0.12 | 0.65 | 0.53 | 0.04
25 | Cn1cc(-c2cnn3c(N)c(Br)c([C@@H]4CCCNC4)nc23)cn1 | 0.1 | 6.22 | 4.78 | 0.02 | 0.27 | 0.29 | 7.12 | 0.34 | 0.75 | 0.55

Reference: the supplement of paper PMC9694430
